Laboratory results: ChEMBL document CHEMBL3988442, “University of Dundee, Small-Polar-MMV Screening Library” (2021)
Out of some 38,000 compounds screened, about 1,200 (3.2%) showed an effect of 50% or more. The median lay at about -58%. Shown is part of a subset that was picked to be rich in strong results.

test system: Plasmodium falciparum; assay: Calibr Malaria Delayed Death Assay SOP; type: functional, organism-based; parameters: scale not given: in the data most compounds retested in dose-response had high values; details: concentration 4.99e-06 (unit not given; other assays of the set use mol/L)

SMILES | Percent Effect [%]
Cc1n[nH]cc1CNC1(c2ccc(F)cc2)CCCC1 | 82.35
O=C(NCC1CCN(CCc2ccccc2)C1)c1cc(Cl)c[nH]1 (stereo not drawn) | 64.57
NC(=O)CCN(CC(=O)NCc1ccccn1)c1ccc(F)cc1 | -98.56
CCn1cc(CN2CCN(Cc3cc(C)cc(C)c3)C(=O)C2)cc1C#N | 66.78
CCc1c(C)sc2nc3n(CCN(C)C)nc(SC)n3c(=O)c12 | 13.06
O=C(CC1CCCC1)NCCNCc1cccc2c1OCCO2 | 71.86
C[C@]1(O)CN(Cc2ccc(C(=O)O)cc2)CC[C@@H]1Oc1cccc(F)c1 | -93.08
O=C(NCCSc1ccccc1F)NCc1cccnc1 | -28.43
CCCS(=O)(=O)NCCc1ncc(C)s1 | -127.4
Cc1ccc(-n2cnnn2)cc1NCC(=O)Nc1ccccc1Cl | 78.71
Cc1ncccc1CNCC1CCN(CC(O)c2ccccc2)CC1 (stereo not drawn) | 29.35
COc1ccccc1C1(CNc2nnc(C)c(C)c2C#N)CCOCC1 | 0.02654
Cc1n[nH]cc1CNCC1(c2ccc3c(c2)OCO3)CCOCC1.Cl | -41.06
Cc1ccc(CNCc2nccn2C)c(OCC2CC2)c1 | -19.72
CS(=O)(=O)CCCNc1cccc(COC2CCCCC2)c1 | -119.3
CC(C)Nc1nc(N2CCCC2)nc2c1CN(C)CC2 | 48.45
Cc1cc2nc(C(C)C)cc(N3CCN(S(N)(=O)=O)CC3)n2n1 | -79.73
Cn1cc(CN2CC[C@H](O)[C@@H]2Cc2ccccc2)cn1.O=C(O)C(F)(F)F | 22.75
O=C(O)C(F)(F)F.O=C(O)C(F)(F)F.c1ccc(CCN2CCn3cc(Cn4cccn4)nc3C2)cc1 | 7.27
CCOc1ccc2[nH]c(=O)c(CN3CCN(S(N)(=O)=O)CC3)cc2c1 | -148.7
CC(NC(=O)CSCC(N)=O)c1ccc(Oc2ccccc2)cc1 (stereo not drawn) | -26.87
CC(C(N)=O)N(C)Cc1ccccc1C(F)(F)F (stereo not drawn) | -7.943
Clc1ccc(C2(CNC3=NCCN3)CCCC2)cc1.I | 83.48
O=C(CN(CC1CCC1)CC(F)(F)F)N1CCCC1 | -123.3

SMILES | Percent Effect [%]
Cc1ccc(CN(c2cc(C)nc3nc(C(F)(F)F)nn23)C2CC2)cc1 | 93.63
CCc1cnc(CN(C(C)=O)C2CCN(CCc3ccccn3)C2)o1 (stereo not drawn) | -120.8
COc1ccc(CN2C[C@@H]3COC[C@H](N4CCN(C)CC4)[C@@H]3C2)cc1.O=C(O)C(F)(F)F.O=C(O)C(F)(F)F.O=C(O)C(F)(F)F | 39.43
Cc1cnc(C)c(N2CCCC(CO)(Cc3cccc(Cl)c3)C2)n1 (stereo not drawn) | -85.57
COc1c(C)cnc(CN2CCC(C(=O)N(C)C)CC2)c1C | -25.53
Cc1nccc(-c2cccc(NCC(=O)NCC(=O)N3CCCC3)c2)n1 | -89.65
N#Cc1ccccc1CN1CCc2sccc2C1 | -109.2
COc1ccc(Cl)cc1-c1nc(N)nc(N(C)C)n1 | -104.8
COc1ccc(CNCC(C)Oc2ccccn2)cc1Cl.Cl (stereo not drawn) | 13.86
NC(=O)c1cccnc1N1C[C@@H]2CC[C@H](C1)N(Cc1ccccn1)C2=O | -36.76
COCC[C@]1(O)CCN(Cc2nc(C(C)C)cs2)C[C@H]1C | -100.7
Oc1cccc(CNCCC2CCCO2)c1 (stereo not drawn) | -6.783
COc1cccc(-c2cc(CN)ccc2F)c1F | -75.66
CCOCC1c2c(ncn2C)CCN1C(=O)c1cnc(C)cn1.O=C(O)C(F)(F)F (stereo not drawn) | -51.51
CN(C(=O)CN1CCCC1Cc1ccccc1)c1ccccc1 (stereo not drawn) | 20.57
CN(C)c1ncc2c(n1)CN(C1CCSCC1)C2=O | -103.3
Cc1csc2ncc(-c3ccnc(N4CCC[C@@H]4CO)n3)c(=O)n12 | -191.9
COc1ccc(CNC(C)c2ccc(Cl)c(Cl)c2)c(OC)c1OC (stereo not drawn) | 65.05
O=S(=O)(c1ccccc1)N1CCC[C@]2(C[C@@H](OCC3CC3)CO2)C1 | -64.42
Cc1noc([C@@H]2CC[C@@H]3[C@@H](CCN3S(=O)(=O)c3ccccc3)O2)n1 | -19.99
CCOc1cccc(CNc2ccccc2C(=O)OC)c1O | -51.83
Cc1nn(C)c(Cl)c1CN1CCN(c2nccs2)C(C)C1 (stereo not drawn) | -15.39
COc1cc2c(cc1CN1CCCCC1CN1CCOCC1)CCC2 (stereo not drawn) | 64.85
O=C(NCC(=O)N1CCCCC1)c1sccc1C1CC1 | -52.19

SMILES | Percent Effect [%]
N#Cc1c[nH]nc1NCc1ccc2c(c1)OCO2 | -94.84
CC1(C)CCN1C(=O)c1cc(F)cc2[nH]cnc12 | -143.1
O=C(Cc1noc(C(=O)NCC2CC2)n1)Nc1cccc(C(F)(F)F)c1 | 7.243
CC(NCc1ccc(C(C)(C)C)cc1)c1ccc(S(C)(=O)=O)cc1 (stereo not drawn) | -13.51
O=C(NCc1ccc2c(c1)OCO2)c1ccccc1C1CCNC1 (stereo not drawn) | -7.767
CCS(=O)(=O)c1ccc(N2CCC(NC(C)=O)CC2)cc1 | -87.36
CCCNS(=O)(=O)Cc1ccc(Br)cc1 | -18.14
Cc1ccc(CN2CCC3(CC2)C(=O)NCCN3CC2CC2)o1 | -112.7
c1ccc(OCc2nc(CNCCn3cccn3)cs2)cc1 | 20.38
COC(=O)c1c(C(F)(F)F)cnc(OC)c1Cl | -7.4
NCCC(Cc1ccccc1)c1ccco1 (stereo not drawn) | 83.75
CC(C)(C)OC(=O)N1CCCN(Cc2ccon2)c2ccccc21 | 84.05
c1ccc(CCCN2CC(n3cccn3)C2)cc1 | -65.67
CNCC[C@H]1CC(C)(C)Oc2ccc(OC)cc21 | 72.51
FC1(F)CCN(Cc2ccncc2)CC12CCN(c1cccnc1)C2.O=C(O)C(F)(F)F.O=C(O)C(F)(F)F.O=C(O)C(F)(F)F (stereo not drawn) | 15.13
Cc1ccccc1N1CCN(CCS(=O)(=O)c2ccc(Br)cc2)CC1 | -132.7
Cc1cccc(NC(=O)N2CCn3cnc(COCC4CC4)c3C2)c1 | -185.1
COc1cccc(CN2CC[C@H](c3nnc(C)o3)C2)c1 | -103.2
CCCOC1CCCN(c2nc(COC)nc3c2cnn3C)C1 (stereo not drawn) | -157.4
COCC(=O)N(Cc1cccc(C)c1)Cc1ccccc1OC | -1.416
O=C(CCNCc1cccc(O)c1)N1CCc2sccc2C1 | 50.25
Cc1cc(-c2cnn(CCNC(=O)CCn3cccn3)c2C2CC2)on1 | -69.32
CO[C@@H]1CC[C@H]2[C@H]1OCCN2C(=O)C1CCOCC1 | -57.64
Cc1cccc(OC(C)C(=O)NCC2(N(C)C)CCCC2)c1 (stereo not drawn) | 80.49

SMILES | Percent Effect [%]
CO[C@@H]1CCN(Cc2ccc(C)o2)[C@H]1Cc1ccccc1.O=C(O)C(F)(F)F | -53.14
COc1ccc2oc(C(C)NC(=O)NCc3noc(C)n3)c(C)c2c1 (stereo not drawn) | -10.38
Cc1cccc(N2CCOCC3(C2)CN(c2ccccc2)C(=O)CO3)n1.O=C(O)C(F)(F)F (stereo not drawn) | -64.15
COc1ccccc1N1CCC(CNS(=O)(=O)c2c(C)nn(C)c2C)C1 (stereo not drawn) | -22.9
CN(Cc1ccccn1)C1CCC[C@@H]2CN(CC3CC3)C[C@H]12.O=C(O)C(F)(F)F.O=C(O)C(F)(F)F (stereo partly drawn) | 68.03
O=c1ccc2c(n1CC1CC1)CCN(c1ncccn1)CC2 | 5.282
O[C@H]1[C@H](NCCc2ccccn2)c2ccccc2C12CCNCC2 | -35.06
CC(O)CNc1nc(-c2cccnc2)nc2c1CCC2 (stereo not drawn) | -47.48
Cc1cc(C(=O)NCc2cccnc2N2CCc3ccccc3C2)[nH]n1 | -34.77
CCn1nc(C)c(C(=O)NCc2csc(C3CC3)n2)c1C | -85.55
CCn1ccc(-c2nnc(SCC(=O)NCC(C)C)n2CC)n1 | -143.1
Cn1cc(CN2C[C@H]3CCC[C@@]3(COc3ccccn3)C2)cn1.O=C(O)C(F)(F)F.O=C(O)C(F)(F)F | 64.46
Cn1nc(C(=O)N2CCCC2)c(F)c1NC(=O)Cc1ccccc1 | -43.72
CCC(=O)N1CCC2(CC1)CC(CC(=O)NC1CC1)c1ccccc1O2 (stereo not drawn) | -119.5
Cc1nccn1Cc1nnc(C2CCCN(Cc3ccncc3)C2)n1C (stereo not drawn) | -18.97
CCN(CC)S(=O)(=O)c1ccc2c(c1)N(Cc1ccncc1)C(=O)CS2 | -124.7
CN(Cc1cc2n(n1)CCCNC2)Cc1n[nH]c2c1CCC2 | -43.74
CC(C)OCc1noc(C2CCCOC2)n1 (stereo not drawn) | -85.93
COc1ccc(CN2CCCC2c2cccc(F)c2)c(OC)c1OC (stereo not drawn) | 58.64
CCS(=O)(=O)N1CCN(Cc2cccnc2)c2nc(C)ccc2C1.O=C(O)C(F)(F)F.O=C(O)C(F)(F)F | 2.753
CS(=O)(=O)N1CCOCC2(CCN(Cc3ccoc3)CC2)C1.O=C(O)C(F)(F)F | -77.45
